Assay outcomes deposited in PubChem BioAssay by National Center for Advancing Translational Sciences (NCATS).
Pf growth 96h = inhibits malaria parasite growth, 96 h | 320,000 tested, 6.9% active | Potency, µM (top dose mostly 28.7 µM), without a hit: top-dose activity change, negative = inhibition, actives largely listed as inhibitors | AID 504834 | P. falciparum luciferase reporter growth, 96 h; note: potency is the fitted concentration of half-maximal effect; % is set by controls: 0 for no effect and ±100 for the full control effect
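Cell-based qHTS: luciferase-tagged P. falciparum in erythrocytes (2% hematocrit, 0.05% parasitemia final) incubated with compounds for 96 hours, 37 C, 5% CO2; luciferase detection reagent then added and luminescence measured.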
HCMV antiviral = inhibitors of human cytomegalovirus. AID 1259415. 410,000 tested, 4.5% active. HFF cells, HCMV-luciferase reporter, 72 h; stronger effect = lower value. activity change, negative = inhibition, % at 57.5 µM; in the data active = activity change below about -60%; inconclusive = no clear call, values can overlap the other calls; inactive = above about -39%; note: % is set by controls: 0 for no effect and ±100 for the full control effect
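Two-dose cell screen: HFF monolayers treated with compounds and infected with luciferase-expressing HCMV at 1 PFU/cell, 72 h at 37C, then lysed for luciferase measurement.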
Pf growth 48h = inhibits P. falciparum growth in the first generation, 48 h. AID 504832. Potency, µM (series often up to 28.7 µM), without a hit: at the highest dose activity change, negative = inhibition, hits mostly inhibitors. 310,000 tested, 5.9% active. P. falciparum luciferase growth in erythrocytes, 48 h; note: potency is the fitted concentration of half-maximal effect; % is set by controls: 0 for no effect and ±100 for the full control effect
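Here the parasites carry a stable luciferase gene and grow inside erythrocytes in Albumax-based RPMI medium with compound for one erythrocytic cycle. Activity is scored as loss of luminescent signal.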
Cycloheximide cs = counter-screen hit for Shiga toxin inhibitors, cycloheximide; cell reporter, cycloheximide protein synthesis inhibition counterscreen; max response, %; 300,000 tested, 12% active; in the data active = max response mostly above about 13%, no sharp cut-off; inactive = mostly below about 14%; note: read at 38.3 µM for the half of the compounds with a filed dose; 0% is about no effect
Shiga toxin inh = inhibitors of Shiga toxin in Vero cells; inhibition, % at 38.7 µM; Vero cells, Shiga toxin protein synthesis inhibition reporter; 290,000 tested, 9.2% active; AID 2315; in the data active = inhibition mostly above about 28%, no sharp cut-off; inactive = mostly below about 43%; note: 0% is about no effect
Numbers without * were called inactive; ? = inconclusive; . = no result given; [ ] = another dose, or the depositor's remark. Only some compounds are listed: those with a hit (about 20% of all), similar ones and a draw of the others. Unless noted, calls come from the whole dose curve; as a rule, active = well fitted inhibition curve with a large enough effect; inconclusive = small, poorly fitted or top-dose-only effect, or another doubt; inactive = no such curve, though single readings can be large or run the other way.

SMILES	Pf growth 96h	HCMV antiviral	Pf growth 48h	Cycloheximide cs	Shiga toxin inh
Cc1cccc(C)c1NC(=O)c1c[nH]c2ccccc12	148.5%	133.2	128.4%	15.9*	73.8*
COc1cc(/C=C(\C#N)C(=O)N2CCOCC2)ccc1OCc1ccccc1	-15.3%	-15.9	-3.4%	3.1	40.1
Cc1ccc(C2C(C(=O)c3cc4ccccc4o3)=C(O)C(=O)N2CCN(C)C)o1 (stereo unspecified)	.	-33.7	.	.	.
Cc1ccc(OCCCn2ccnc2)c(Br)c1	-17.5%	66.4	?	19.6*	32.5
CC1(C(=O)NCc2cccc(Cl)c2)Cc2c(-c3cccc(C(N)=O)c3)ccnc2O1 (stereo unspecified)	.	20.6	.	.	.
CCOc1cc(NC(=O)c2ccccn2)c(OCC)cc1NC(=O)c1ccc(C)cc1	60.5%	-34.5	-11.1%	6.2	-17.0
Cc1cccc(S(=O)(=O)N(CC(=O)Nc2ccccc2C)Cc2ccco2)c1	11.7µM*	-18.1	.	11.4	24.5
O=C(O)CCN1C(=O)/C(=C\c2cccc(Oc3ccccc3)c2)SC1=S	9.0%	?	0.3%[0.00184 µM]	-0.5	7.9
COCCNc1nnc(SCC(=O)c2c[nH]c3ccccc23)s1	?	84.0	8.28µM*	6.4	16.1
c1ccc(-c2nc(-c3ccccn3)no2)cc1	-18.8%	-17.5	3.2%	-5.2	-15.1
CC(=O)N1CCN(c2ccc(NC(=S)NC(=O)COc3ccc(C(C)(C)C)cc3)cc2)CC1	?	?	22.6%	0.4	-9.6
NC(=O)c1ccc(NC(=O)CSc2nc3ccccc3c(=O)n2CCCN2CCOCC2)cc1	-28.2%	-15.2	-27.0%	.	.
C=CCOc1ccc(CNc2nccs2)cc1OCC	-19.9%	-63.6*	26.7%	10.1	18.0
O=C(Nc1cccc2cccnc12)c1ccccc1Br	.	-2.7	.	.	.
COc1ccc(-c2[nH]c(-c3ccccc3)nc2SCC(=O)NCc2ccco2)cc1OC	1.04µM*	19.7	.	-7.6	-22.9
CC(=O)Nc1cccc(-c2nnc(SCC(=O)c3cc([N+](=O)[O-])ccc3Br)o2)c1	.	-13.1	.	.	.
COc1ccc(C2Oc3ccccc3C3=C2C(c2cccs2)n2ncnc2N3)cc1 (stereo unspecified)	.	9.6	8.28µM*	4.6	13.4
Cc1c(C(=O)Nc2ccc(F)cc2)oc2ccc(S(=O)(=O)N3CC(C)CC(C)C3)cc12 (stereo unspecified)	.	-12.2	10.4µM*	-1.4	-12.9
c1ccc2c(c1)OCCc1c-2[nH]c2ccccc12	?	?	8.7%	13.7*	20.8
Cc1ccc(S(=O)(=O)Nc2ccc(-c3csc(-c4ccccc4)n3)cc2)cc1	-29.4%	-35.2	15.9%	7.5	9.6
Cc1cccc(N(C(=O)c2snc(C(N)=O)c2N)C(C(=O)NCC2CCCO2)c2ccc(N(C)C)cc2)c1 (stereo unspecified)	40.3%	?	13.1µM*	-4.6	2.4
CCC(Oc1ccccc1)C(=O)Nc1cc(C(F)(F)F)ccc1N1CCOCC1 (stereo unspecified)	1.47µM*	-1.8	1.65µM*	.	.
CCn1nnc2cc(C(=O)Nc3ccc(C)c(Cl)c3)ccc21	.	29.1	.	.	.
CC1CCN(C(=O)Cn2nnc(-c3ccccc3)n2)CC1	?	119.3	20.8%	30.0*	82.5*
COCCN(C(=O)CCC(=O)Nc1ccccn1)C(C(=O)NC1CCCC1)c1ccc(OC)cc1 (stereo unspecified)	55.8%	5.6	-28.2%	-2.6	13.2
SMILES	Pf growth 96h	HCMV antiviral	Pf growth 48h	Cycloheximide cs	Shiga toxin inh
O=S(=O)(N/N=C1\CC(c2ccccc2)Oc2ccccc21)c1ccccc1 (stereo unspecified)	43.1%	-16.9	25.4%	18.3	35.1
COc1ccc(CNC(=O)c2ccc(-c3ccccc3)cc2)cc1OC	31.5%	1.9	1.9%	0.6	3.1
Cc1ccc(NC(=O)NCCCCc2ccccc2)cc1	18.8%	-9.9	-9.0%	17.0	29.2*
CCOC(=O)c1c(NC(=O)CN2CCN(C(=O)c3ccco3)CC2)sc2c1CCCC2	115.2%	-8.5	3.7µM*	0.4	13.0
CSc1nnc2c3ccccc3n(CCc3ccccc3)c2n1	?	-98.1*	?	-1.1	13.4
COc1ccc2c(c1)CC/C2=N\OC(=O)c1ccccc1C	?	?	?	50.4*	134.8*
C=CCNC(=O)c1ccc(-c2nc(-c3ccc(Cl)c(Cl)c3)cs2)cc1	?	?	?	-3.4	-4.8
O=C(CCC(=O)N1Cc2ccccc2Oc2ncccc21)NCc1cccc(Cl)c1	.	-5.0	.	.	.
CCOC(=O)Cn1c(=O)n(-c2ccccc2OC)c2nc(-c3ccccc3C)nc(C(N)=O)c21	.	33.7	.	.	.
NC(=O)c1ccc(-c2noc(-c3ccccc3F)n2)cc1	226.8%	50.5	236.5%	.	.
Cc1ccccc1-c1ccc2c(c1)COCC(=O)N2C	.	0.7	.	.	.
Nc1ncnc2c(C3OC(CO)C(O)C3O)scc12 (stereo unspecified)	.	-96.7*	.	.	.
CC(=O)Nc1ccc(/C(C)=N/NC(=O)c2ccc(CN3CCOCC3)cc2)cc1	9.2%	54.0	?	-1.4	-6.3
Cc1cc2c(s1)c1c(C)nn(Cc3ccc(F)cc3)c(=O)c1n2C	13.7%	.	-0.1%	.	.
COc1ccc(Cn2nnnc2CN(Cc2cc3ccc(C)cc3[nH]c2=O)C2CCCC2)cc1	4.2%[5.75 µM]	-26.3	9.28µM*	-3.1	19.7
CC(C)(C)OC(=O)N1CCC(c2c(C(=O)N3CCCCC3)cnn2-c2ccc(F)cc2F)CC1	.	0.0	.	.	.
CC1(C)C(=O)OC(c2ccc([N+](=O)[O-])cc2)C(C)(C)C1=O (stereo unspecified)	-9.3%	16.6	?	-6.2	-6.3
COc1ccc(C2C(C(=O)Nc3ccc4c(c3)OCCO4)c3ccccc3C(=O)N2C)cc1 (stereo unspecified)	?	?	5.22µM*	7.9	2.3
CC(C)n1c(CSCc2ccc(Cl)cc2Cl)n[nH]c1=S	25.2%	?	?	-3.4	-10.4
CCCn1c(NC(=O)c2ccc(F)cc2)nc2ccccc21	0.0%	108.4	0.0%	9.2	14.6
CC1CCCC(C)N1C(=O)COC(=O)c1ccc2c(c1)OCO2 (stereo unspecified)	40.3%	-24.8	42.2%	16.9*	43.2
O=C(Nc1ccc(NC(=O)c2cc3ccccc3o2)cc1)c1ccco1	0.1%	?	0.0%	1.0	41.9
COc1ccccc1Nc1nc(N)nc(CSc2ncccn2)n1	?	32.6	60.1%	28.0*	95.9*
NC(=O)NC(=O)COC(=O)c1cccnc1Nc1ccccc1F	38.0%	-11.2	36.6%	10.6	7.3
O=C(Nc1cc2cc([N+](=O)[O-])ccc2oc1=O)c1cccs1	15.6%	.	99.8%	27.7*	52.3*
